Only some compounds are listed: those with a hit (about 7.2% of all), similar ones and a draw of the others.
hNpr1 antagonist: human Npr1 receptor antagonism. P16066. HEK293 hNpr1 GloSensor cGMP, ANP-stimulated luminescence. Potency, µM (highest dose often 46.3 µM), inactives show at the highest dose activity change, negative = inhibition, most hits filed as inhibitors. hit rate 1.6% among 76,000. AID 1347048; calls by dose curve; note: nearly all actives have a fitted effect of over 60% in size
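HEK293 cells stably expressing human Npr1 and cGMP GloSensor pGS-40F, loaded 2 h with 2% GloSensor reagent, given compound 30 min at room temperature. Luminescence read before and 20 min after 0.1 nM hNppA.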
FLuc inh: Photinus pyralis luciferase inhibition. hit rate 2.5% among 76,000. P08659. Potency, µM (series often up to 115 µM), most hits filed as inhibitors. purified P. pyralis luciferase, luminescence, biochemical; note: nearly all actives have a fitted effect of over 65% in size
Target sequence (P08659 whole entry, looked up): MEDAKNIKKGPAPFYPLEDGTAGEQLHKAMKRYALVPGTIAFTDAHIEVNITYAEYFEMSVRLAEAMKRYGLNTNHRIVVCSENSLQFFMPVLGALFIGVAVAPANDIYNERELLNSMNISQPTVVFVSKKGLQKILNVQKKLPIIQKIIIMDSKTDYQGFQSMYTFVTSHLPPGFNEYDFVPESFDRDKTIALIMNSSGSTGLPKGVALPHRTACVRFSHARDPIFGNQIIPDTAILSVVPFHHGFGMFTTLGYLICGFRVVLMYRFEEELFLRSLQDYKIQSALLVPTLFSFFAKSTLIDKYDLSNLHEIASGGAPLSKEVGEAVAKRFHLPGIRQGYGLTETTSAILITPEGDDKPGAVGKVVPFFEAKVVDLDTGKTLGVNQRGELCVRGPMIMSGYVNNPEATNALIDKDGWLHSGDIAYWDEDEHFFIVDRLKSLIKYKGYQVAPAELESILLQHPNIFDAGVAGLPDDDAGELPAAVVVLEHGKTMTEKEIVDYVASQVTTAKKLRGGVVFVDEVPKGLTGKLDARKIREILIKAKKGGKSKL
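Luminescence read by CCD imager after adding enzyme (10nM final) to wells holding compound, titrated in qHTS. Substrates 10uM each D-luciferin and ATP; buffer 50mM Tris acetate pH 7.5, 10mM Mg acetate, Tween-20, BSA.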
SNCA viab count: reduces viability of HEK-293 SNCA reporter cells | HEK-293-SNCA-luc viability, GF-AFC fluorescence, 24 h | AID 1671193 | hit rate 0.12% among 150,000 | Potency, µM (highest dose often 57.1 µM), inactives show at the top dose activity change, negative = cytotoxicity, hits mostly cytotoxic;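 note: 0% = DMSO-treated cells and -100% = medium-only wells without cells; nearly all actives have a fitted effect of over 30% in size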
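HEK-293-SNCA-luc cells (1500/well) plated 24 h, then exposed 24 h to a dilution series; GF-AFC added 30 min at 37C, fluorescence 405/540 nm; normalised to medium-only and DMSO wells, Hill fit.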
SNCA expr inhib: SNCA gene expression inhibition; HEK-293 SNCA-luciferase knock-in, luminescence, 24 h; Potency, µM (series often up to 57.2 µM), inactives show at the highest dose activity change, negative = inhibition, hits mostly inhibitors; hit rate 0.17% among 140,000;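 note: plate controls were DMSO cells for no effect and cell-free wells for full effect; nearly all actives have a fitted effect of over 45% in size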
3T3 cytotox: kills NIH 3T3 cells; NIH 3T3 viability, CellTiter-Glo ATP luminescence, 48-72 h; Potency, µM (highest dose often 96.7 µM), inactives show at the top dose activity change, negative = cytotoxicity, actives largely listed as inhibitors; hit rate 4.3% among 94,000; note: nearly all actives have a fitted effect of over 55% in size
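First NIH 3T3 cells are plated at 400 cells/well; next compound is pinned in; then plates incubate 48 or 72 hr at 37 °C; finally CellTiter-Glo is added and luminescence read after 10 min.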
HEK293 tox: kills HEK 293 cells. HEK 293 viability, ATP luminescence (CellTiter-Glo), 48-72 h. Potency, µM (highest dose often 115 µM), for inactives: at the highest dose activity change, negative = cytotoxicity, actives largely listed as inhibitors. hit rate 6.6% among 94,000. AID 1345083; note: nearly all actives have a fitted effect of over 60% in size
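Pintool-delivered compounds were incubated with HEK 293 cells (250 cells/well) at 37 degree Celsius for 48 or 72 hr. ATP-dependent luminescence (CellTiter-Glo) then reported remaining viable cells.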
* hit, by the source's call; [ ] = dose if it differs, or a comment. Unless noted, calls come from the whole dose curve; as a rule, active = well fitted curve in the direction sought with a large enough effect; inconclusive = small, poorly fitted or top-dose-only effect, or another doubt; inactive = no such curve, though single readings can be large; an effect the other way counts as inactive or inconclusive. Unless noted, % is set by controls: 0 for no effect and ±100 for the full control effect; potency is the fitted concentration of half-maximal effect.

For O=C1CC(c2n[nH]c(C3CCOCC3)n2)CN1Cc1cccnc1 (configuration not stated) the results were hNpr1 antagonist 9.9%, FLuc inh inactive, SNCA viab count 6.7%, SNCA expr inhib 11.7%, 3T3 cytotox -5.7% and HEK293 tox -14.9%.
`COc1ccc(-c2nc(C3CC3)nc3c2CN(C(=O)c2ccc(C(F)(F)F)cc2)CC3)cc1` gave SNCA viab count 10µM*, SNCA expr inhib inconclusive, 3T3 cytotox inconclusive and HEK293 tox inconclusive.
O=C1NCCCCCCN(Cc2ccncc2)[C@@H]2CN(C(=O)C3CCCCC3)CC[C@@H]12 was read as hNpr1 antagonist 5.0%, FLuc inh inactive, SNCA viab count 2.1%, SNCA expr inhib -2.9%, 3T3 cytotox inconclusive and HEK293 tox 44.7µM*.
`COc1cc(F)ccc1-c1nc(-c2c(C)noc2C)cc2[nH]c(C)cc12` gave hNpr1 antagonist -0.3%[70.6 µM], FLuc inh inactive, SNCA viab count -12.0%[87.6 µM], SNCA expr inhib 56.2%[87.6 µM], 3T3 cytotox 35.5µM* and HEK293 tox inconclusive.
Screening CC(C)C(=O)N1CCC(N2C(=O)C(O)C23CCCCC3)CC1 (configuration not stated) returned hNpr1 antagonist 6.5%, FLuc inh inactive, SNCA viab count 1.7%, SNCA expr inhib 8.1%, 3T3 cytotox 1.9% and HEK293 tox inactive.
CCc1ccc(C(=O)Nc2cccc(-c3nnc4n3CCCC4)c2)cc1 was read as hNpr1 antagonist inconclusive, FLuc inh 22.4µM*, SNCA viab count -6.9%, SNCA expr inhib 5.6%, 3T3 cytotox inconclusive and HEK293 tox inconclusive.
Screening CCc1nc2c(c(-c3ccc(OC)cc3)n1)CCN([S+](=O)([O-])c1ccccc1)CC2 returned SNCA viab count -5.3%, SNCA expr inhib inconclusive, 3T3 cytotox inconclusive and HEK293 tox 1.1%.
For CC(C)c1nc2c(c(-c3ccc(Cl)cc3)n1)CCN(Cc1ccc(C(F)(F)F)cc1)CC2 the results were SNCA viab count -8.9%, SNCA expr inhib -9.2%, 3T3 cytotox inconclusive and HEK293 tox inconclusive.
Screening COc1ccc(NC(=O)Cn2c(-c3ccc(Cl)cc3)nc(C)c(CCO)c2=O)cc1 returned hNpr1 antagonist -1.2%, FLuc inh inactive, SNCA viab count -11.1%, SNCA expr inhib -7.6%, 3T3 cytotox -16.8% and HEK293 tox inconclusive.
COc1ccccc1Nc1ccnc(N2CCC(NC(=O)Cc3cccc(Cl)c3)CC2)n1 was read as SNCA viab count 2.6%, SNCA expr inhib -15.4%, 3T3 cytotox 31.6µM* and HEK293 tox inconclusive.
CCOc1cc(C(=O)NC2CCN(c3cc(-c4ccccc4)[nH]n3)CC2)cc(OCC)c1OCC was read as hNpr1 antagonist -0.8%, FLuc inh inactive, SNCA viab count -5.0%, SNCA expr inhib -19.8%, 3T3 cytotox inconclusive and HEK293 tox 44.7µM*.
`COc1ccccc1NC(=O)Cn1c(=O)n(-c2ccc(F)cc2)c(=O)c2c1cc(C)n2C` gave hNpr1 antagonist -8.5%, FLuc inh inactive, SNCA viab count -27.3%, SNCA expr inhib -22.8%, 3T3 cytotox 31.6µM* and HEK293 tox 44.7µM*.
CCn1ncc(CN2CCC(C3CCN(C)CC3)C2)c1C (configuration not stated) was read as hNpr1 antagonist 3.9%, FLuc inh inactive, SNCA viab count 1.5%[12.5 µM], SNCA expr inhib inconclusive, 3T3 cytotox -7.4% and HEK293 tox -2.0%.
`O=C(NCCCc1ccccc1)c1n[nH]c2c1CN(C(=O)c1ccc(F)cc1)CC2` gave hNpr1 antagonist 3.2%, FLuc inh inactive, SNCA viab count 8.7%, SNCA expr inhib -24.7%, 3T3 cytotox 28.2µM* and HEK293 tox inconclusive.
Screening COc1ccc(-c2noc([C@@H]3C[C@@H](O)CN3C(C)C)n2)cc1 returned hNpr1 antagonist 1.9%[70.6 µM], FLuc inh inconclusive, SNCA viab count -1.1%[87.6 µM], SNCA expr inhib 175.4%[87.6 µM], 3T3 cytotox -16.5%[138 µM] and HEK293 tox -17.1%[172 µM].
For O=C(NCc1ccc(F)cc1)c1nc2cccnc2n(CCc2ccccc2)c1=O the results were SNCA viab count -6.6%, SNCA expr inhib -17.0%, 3T3 cytotox -23.7% and HEK293 tox inconclusive.
For Cc1ccc(CN(C(=O)c2ccco2)c2ccc(CC(=O)NCc3ccccc3)cc2)cc1 the results were hNpr1 antagonist -18.2%, FLuc inh inactive, SNCA viab count -8.8%, SNCA expr inhib -20.9%, 3T3 cytotox inconclusive and HEK293 tox 35.5µM*.
CCN1CCCC1CNC(=O)CCc1ccc2c(c1)CN(C(=O)NC(C)C)CCO2 (configuration not stated) was read as SNCA viab count 1.8%, SNCA expr inhib -3.7%, 3T3 cytotox -8.8% and HEK293 tox -6.4%.
Cc1nc(-c2ccccc2)n(Cc2ccc(F)cc2Cl)c(=O)c1CCO was read as hNpr1 antagonist -21.3%, FLuc inh inactive, SNCA viab count inconclusive, SNCA expr inhib inconclusive, 3T3 cytotox 44.7µM* and HEK293 tox 28.2µM*.
`CCCn1ncc(N2CCC(C(=O)N(CCCOC)Cc3ccc4c(c3)CCCN4CC)CC2)cc1=O` gave SNCA viab count -22.8%, SNCA expr inhib -4.6%, 3T3 cytotox 35.5µM* and HEK293 tox 22.4µM*.
CCc1ccc(N2CC(c3noc(-c4ccc(OC)nc4OC)n3)CC2=O)cc1 (configuration not stated) was read as hNpr1 antagonist -19.7%, FLuc inh inactive, SNCA viab count 12.0%, SNCA expr inhib -22.6%, 3T3 cytotox inconclusive and HEK293 tox 44.7µM*.
O=C1[C@@H]2C[C@@H](CN2Cc2ccc(F)c(F)c2)Oc2ccccc2N1Cc1ccccn1 was read as hNpr1 antagonist -10.1%[70.6 µM], FLuc inh inactive, SNCA viab count -16.1%[87.6 µM], SNCA expr inhib -12.3%[87.6 µM], 3T3 cytotox inconclusive and HEK293 tox inconclusive.
Screening COc1ccc(OC)c(NC(=O)Cn2cccc2-c2nc(-c3ccc4c(c3)OCO4)no2)c1 returned hNpr1 antagonist -13.5%, FLuc inh inactive, SNCA viab count inconclusive, SNCA expr inhib -4.9%, 3T3 cytotox inconclusive and HEK293 tox 35.5µM*.
Screening CC(=O)N1CCN(c2nc3c(s2)CC(C(=O)NCc2ccc(C(C)C)cc2)CC3)CC1 (configuration not stated) returned hNpr1 antagonist inconclusive, FLuc inh inactive, SNCA viab count 4.8%, SNCA expr inhib 26.8%, 3T3 cytotox inconclusive and HEK293 tox 44.7µM*.

Compound activity (PubChem BioAssay)
